Experimental data as given in PubChem BioAssay (NCATS).
Results filed as inconclusive are left out. A number with no mark means an inactive call. Calls follow the shape of the dose curve; as a rule, active = well fitted inhibition curve with a large enough effect; inconclusive = small, poorly fitted or top-dose-only effect; inactive = no such curve, though single readings can be large or run the other way.
% is scaled to controls: 0 for no effect and ±100 for the full control effect.

Each molecule was assayed against Endonuclease 4 (Escherichia coli (strain K12)) (UniProt P0A6C1) (assay: Counterscreen for APE1 Inhibitors: qHTS Validation Assay for Inhibitors of Endonuclease IV (AID 1708)). Conditions: E. coli endonuclease IV, DNA cleavage fluorescence; series mostly up to 57.1 µM; activity change, negative = inhibition: at the top concentration.
In short: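 Concentration-response counterscreen run identically to the APE1 assay: 15 min room-temperature preincubation of 2 nM enzyme with compound, reaction started with 50 nM quenched abasic DNA, progress taken from kinetic fluorescence.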
For CCCCNC(=O)NS(=O)(=O)c1ccc(C)cc1, the “activity change, negative = inhibition” value was -8.67%. With CN(C(=O)CCCOc1ccc2[nH]c(=O)ccc2c1)C1CCCCC1 the “activity change, negative = inhibition” value was -11.7%. With Cc1scc2c1N(C(=O)CN1CCN(C)CC1)c1ccccc1NC2=O the “activity change, negative = inhibition” value was -7.71%. In the case of COc1cc(Cc2cnc(N)nc2N)cc(OC)c1OC, the “activity change, negative = inhibition” value is reported as 34.9%. With CC(=O)Oc1cc(C(C)C)c(OCCN(C)C)cc1C the “activity change, negative = inhibition” value was -11.5%. In the case of CC(=O)OCC1=C(C(=O)O)N2C(=O)[C@@H](NC(=O)Cc3cccs3)[C@H]2SC1, the “activity change, negative = inhibition” value is reported as -5.06%. For CCn1ccnc1CC1COc2ccccc2O1 (stereo not drawn), the “activity change, negative = inhibition” value was -3.78%. In the case of Cc1nnc(SCC2=C(C(=O)O)N3C(=O)[C@@H](NC(=O)Cn4cnnn4)[C@H]3SC2)s1, the “activity change, negative = inhibition” value is reported as -7.95%. With CN(C)CC[C@@H](c1ccc(Br)cc1)c1ccccn1 the “activity change, negative = inhibition” value was 0.482%. CNCCC(Oc1ccccc1OC)c1ccccc1 (stereo not drawn) was tested, and the “activity change, negative = inhibition” value was -7.39%. With OC(CCN1CCCCC1)(c1ccccc1)C1CCCCC1 (stereo not drawn) the “activity change, negative = inhibition” value was -7.71%. In the case of c1ccc2c(c1)CCCC2C1=NCCN1 (stereo not drawn), the “activity change, negative = inhibition” value is reported as -7.79%. For NC(N)=N/N=C/c1c(Cl)cccc1Cl, the “activity change, negative = inhibition” value was -5.38%. For COc1ccc([C@@H]2Sc3ccccc3N(CCN(C)C)C(=O)[C@@H]2OC(C)=O)cc1, the “activity change, negative = inhibition” value was -6.18%. In the case of Cc1cc(C)c(/C=C2\C(=O)Nc3ccccc32)[nH]1, the “activity change, negative = inhibition” value is reported as -7.63%. C[C@]12CCC(=O)C=C1CC[C@@H]1[C@@H]2CC[C@@]2(C)[C@H]1CC[C@]2(O)C(=O)CO was tested, and the “activity change, negative = inhibition” value was 28.4%. For CN(C)CCN(Cc1cccs1)c1ccccn1, the “activity change, negative = inhibition” value was -0.241%. COCCc1ccc(OCC(O)CNC(C)C)cc1 (stereo not drawn) was tested, and the “activity change, negative = inhibition” value was -8.59%.
